Structures are written as SMILES. This is part of a sample that, as a whole, favours compounds with a hit. Of some 83,000 tested, about 20% had one in any assay.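 Plates (96-well) were seeded with cells, treated with compound at one concentration, and incubated for 48 hours before percent growth was determined.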 A number with no mark means an inactive call. Activity calls are given as the source filed them. The calls were made as follows: active = growth percent below 10; inactive = the rest.

Holding throughout (assay): NCI-60 one-dose screen, 48 h (100 = growth as untreated, 0 = no growth, -100 = all killed)
What all share (conditions): 10 µM

Experiment [1] deals with MDA-MB-231 breast.
Experiment [2] has as its system OVCAR-5 ovarian.
Experiment [3] deals with OVCAR-4 ovarian.
Experiment [4] has as its system IGROV1 ovarian.
For experiment [5], the system named is OVCAR-3 ovarian.
Experiment [6] concerns HS 578T breast.
For experiment [7], the system named is NCI/ADR-RES ovarian.
The subject of experiment [8] is T-47D breast.
In experiment [9] the test system is BT-549 breast.
The test system of experiment [10] is MDA-MB-435 melanoma.
Experiment [11] relates to SW-620 colon.
Experiment [12] concerns MCF7 breast.
Experiment [13] deals with HCT-116 colon.
The subject of experiment [14] is HCC-2998 colon.
In experiment [15] the test system is KM12 colon.
The test system of experiment [16] is LOX IMVI melanoma.
Experiment [17] has as its system SK-OV-3 ovarian.
The subject of experiment [18] is HT29 colon.

`COc1cc(C2CC(c3ccccc3)=Nc3c(N)nc(N)nc3N2)ccc1Oc1nc(NCCO)nc(N2CCOCC2)n1` (centres undefined): the growth was 97.1% in experiment [1]; 107% in experiment [2]; 105% in experiment [3]; 93% in [4]; 109% in experiment [5]; 78.9% in experiment [6]. The growth in [7] is 109%; in [8] it was 90%; in [9] it was 92.6%; in experiment [10], 102%; in experiment [11] it was 107%; in [12], 83%. In addition, the growth in experiment [13] was 105%; in experiment [14] it was 115%; in experiment [15] it was 102%.
Take `CCOc1ccc(/C=N/NC(=O)Cn2nc(Cc3ccc(OC)cc3)c3onc(C)c3c2=O)cc1`: the growth was 20.7% in [1]; 4.69% (active) in [16]; 44.9% in [2]; 10.1% in [3]; 13.7% in [5]; 1.74% (active) in experiment [6]. Further, the growth in experiment [7] was 13.2%; in experiment [9] it was 23.7%; in experiment [10] it was 50.5%; in experiment [11], 23%; in experiment [12], 27.9%; in experiment [13], -23.3% (active). The figures for the growth in [14] and in experiment [15] were -11.5% (active) and 47.9%, respectively.
Consider `COc1ccc(-n2c(SCC(=O)NNS(=O)(=O)c3ccccc3)nc3ccc(Cl)cc3c2=O)cc1`, for which the growth in experiment [1] was 89.3%; in [16], 87.2%; in experiment [2], 102%; in experiment [3], 98.2%; in experiment [17], 66.1%; in experiment [5], 105%. In addition, the growth in experiment [6] was 99.7%; in experiment [7], 105%; in [8] it was 94.8%; in experiment [10], 103%; in experiment [11], 105%; in experiment [12], 83.2%. The growth in experiment [13] was 95.6%; in experiment [14], 118%; in experiment [15] it was 102%.
Turning to `C#CCOc1cc(N(CC)CC)ccc1C(C(=O)NC(C)(C)C)N(C(=O)C1CCc2cc(F)ccc2O1)c1ccc(F)cc1F` (centres undefined), the growth in [1] is 55.4%; in [18] it was 58.3%; in experiment [2] it was 64%; in [3] it was 43.7%; in [4] it was 60.3%; in [5], 33.4%. Moreover, the growth was 70.6% in [6]; 53.1% in experiment [7]; 37.4% in experiment [8]; 40.6% in experiment [10]; 53.7% in experiment [11]; 17.5% in [12]. For the same molecule, the growth in experiment [13] is 24.7%; in experiment [14], 78.1%; in experiment [15], 25%.
Take `Cc1ccc(-c2nc(C#N)c(S(=O)(=O)N3CCN(S(C)(=O)=O)CC3)o2)cc1`: the growth in experiment [1] was 77.6%; in experiment [16] it was -88.6% (active); in [2] it was 76.9%; in [3], 48.1%; in experiment [5] it was -22% (active); in experiment [6], 100%. Moreover, the growth in experiment [7] was 57.6%; in experiment [8] it was -52.4% (active); in [9], 58%; in [10], 57.9%; in [11] it was -71.8% (active); in experiment [12], 5.73% (active). For the same molecule, the figures for the growth in [13], in experiment [14] and in experiment [15] were -74% (active), 92.9% and 92.5%, respectively.
`Cn1cc(-c2nnc(N)nc2-c2c[nH]c3ccc(F)cc23)c2cc(Br)cnc21`: the growth was 56.1% in experiment [1]; 71.6% in experiment [18]; 83.3% in experiment [2]; 59.6% in experiment [3]; 98.8% in experiment [17]; 57.5% in [5]. Moreover, the growth in experiment [6] is 52%; in experiment [7] it was 68.1%; in experiment [10], 67.2%; in experiment [11], 68.5%; in experiment [12] it was 27.7%; in [13], 59.2%. For the same molecule, the growth was 72.8% in [14] and 61.5% in experiment [15].
For `O=C(c1ccc(F)cc1)C(c1c[nH]c2ccccc12)c1c[nH]c2ccccc12`, the growth in experiment [1] was 58.8%; in [16], -76.3% (active); in experiment [2], 52.5%; in [3] it was 55.9%; in [5], 46.9%; in experiment [6], 86.1%. The growth was 54.7% in experiment [7]; 63.9% in experiment [8]; 71.4% in experiment [9]; 58.4% in experiment [10]; 5.23% (active) in experiment [11]; 15.2% in experiment [12]. Also, the growth was 7.24% (active) in experiment [13], 82.9% in [14] and 70.3% in [15].
Regarding `COc1cc2oc(-c3cccc(C(=O)Nc4ccc(Cl)cc4)c3)cc(=O)c2c(OCCN)c1OC`, the growth in [1] is -86.7% (active); in experiment [2], -87.4% (active); in [3] it was -62.9% (active); in [17] it was -84.6% (active); in [4], -73.7% (active); in [5], -87.8% (active). Further, the growth is -68.1% (active) in experiment [6]; -74.7% (active) in [7]; -88.2% (active) in experiment [9]; -76.9% (active) in experiment [10]; -79.4% (active) in experiment [11]; -71.5% (active) in [12]. The growth in experiment [13] was -90.3% (active); in experiment [14] it was -80.8% (active); in [15], -83.2% (active).
Consider `COc1cc(Nc2nc(O)c(/C=C3\C=Nc4ccccc43)s2)cc(OC)c1OC`, for which the growth in [1] was -40.7% (active); in experiment [18], -50.7% (active); in experiment [16] it was -61.5% (active); in experiment [2] it was -52.5% (active); in experiment [3], -63.9% (active); in [5], -77% (active). For the same molecule, the growth in [6] is -20.2% (active); in [7], 11.4%; in experiment [8], 2.48% (active); in experiment [9], -41.4% (active); in [10], -77.1% (active); in [11], -52.1% (active). Also, the growth in experiment [12] was -23.7% (active); in [13], -59.2% (active); in [14], -48.2% (active); in experiment [15], -72.4% (active).

The record behind these values is PubChem BioAssay (NCI).
